Structures are written as SMILES. Values without a mark were called inactive. Results filed as inconclusive are left out. Active and inactive are the calls of the source. Unless noted, the call rests on the fitted dose curve.

Potency data for eight compounds are collected here from PubChem BioAssay (Tox21).

Test [1] can be described thus: Nuclear factor erythroid 2-related factor 2/antioxidant responsive element (Nrf2/ARE) small molecule agonists: luciferase reporter gene qHTS assay in human keratinocytes (AID 1919969). Further: nearly all actives have a fitted effect of over 35% in size. Further: potency means the concentration at half of the fitted maximal effect. Background: A reporter such as luciferase makes a cellular process visible.
Test [2] concerns the target KiSS-1 receptor (Homo sapiens) (UniProt Q969F8). Kind of test: Human kisspeptin (KISS1R) small molecule agonists, calcium flux assay in KISS1R-HEK293 cells (AID 1920064; active means well fitted activation curve with a large enough effect in the repeat runs). A digest of the protocol:
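HEK293 cells stably expressing human KISS1R were loaded with calcium dye for 1 h at 37 C, then given compound; fluorescence (Ex/Em 480/540) was read kinetically for 3 min. Fifteen concentrations, triplicate.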
A general note: A change in cytosolic calcium serves as a functional read-out for many receptors and channels.

A short description of test [3]: G protein-coupled receptor (GPCR) small molecule agonists, calcium flux assay: HEK293 wild type cell line counter screen (AID 1920065). A digest of the protocol: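 Wild-type HEK293 cells plated 18 h, loaded with calcium dye 1 h at 37 C, then compounds added in agonist mode (ATP as positive control). Kinetic fluorescence Ex/Em 480/540 recorded 3 min at 1 sec intervals; 15 concentrations, triplicate.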

Test [4] in a line: p53 small molecule agonists, cell-based qHTS assay with human liver microsomes (AID 1963577). A digest of the protocol:
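p53RE-bla cells, 4,000/well, compound added after 5 h, with human liver microsomes 0.5 mg/mL and NADPH 0.5 mg/mL final; 16 h at 37 C, then LiveBLAzer 2 h RT, fluorescence.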
(In general: qHTS replaces the single test concentration by a dilution series.)

Test [5] is described as follows: p53 small molecule agonists, cell-based qHTS assay with rat liver microsomes (AID 1963578). Summed up:
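p53RE-bla cells, 4,000/well, pre-incubated 5 h, then given compounds plus rat liver microsomes (0.5 mg/mL final) and NADPH (0.5 mg/mL final). Incubation 16 h at 37 C; beta-lactamase reporter read by LiveBLAzer fluorescence after 2 h at room temperature.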

Test [6] in a line: p53 small molecule agonists, cell-based qHTS assay with human liver microsomes: qHTS cell viability counter screen (AID 1963579). Further: nearly all actives have a fitted effect of over 45% in size. Further: potency means the concentration at half of the fitted maximal effect. A digest of the protocol:
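p53RE-bla cells, 4,000/well, dosed 5 hours after plating, with human liver microsomes (0.5 mg/mL final) plus NADPH (0.5 mg/mL final), 16 hours at 37 C. Viability read as CellTiter-Glo luminescence after 30 min at room temperature.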

The nature of test [7]: p53 small molecule agonists, cell-based qHTS assay (AID 1963582; active means well fitted activation curve with a large enough effect in the signal ratio in the repeat runs, not every such curve was filed as active; the % refers to the signal ratio). A digest of the protocol: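 p53RE-bla reporter cells, compounds added in DMSO after 5 h plating, incubated 16 h at 37 C. Beta-lactamase read via 2 h room-temperature LiveBLAzer B/G FRET substrate, fluorescence intensity.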
Test [8] in a line: cAMP Responsive Elements (CRE) small molecule antagonists, cell-based qHTS assay (AID 1963591; active means well fitted inhibition curve with a large enough effect in the signal ratio in the repeat runs, not every such curve was filed as active; the % refers to the signal ratio; further: potency means the concentration at half of the fitted maximal effect). A digest of the protocol:
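CRE-bla HEK293T cells plated 18 h, then given compound plus NKH477 at 0.25 uM final for 3 h at 37C. Beta-lactamase reporter read with LiveBLAzer B/G FRET substrate after 2 h at room temperature.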

Test [9] addresses D(2) dopamine receptor (Homo sapiens) (UniProt P14416). Put plainly: Dopamine D2 receptor (DRD2) small molecule agonists, cell-based qHTS assay (AID 1963594). Further: nearly all actives have a fitted effect of over 35% in size. A digest of the protocol:
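HEK293 cells stably expressing DRD2 were cultured 24 h at 37 C, then given Ro20-1724 (0.1 mM final) and compounds for 10 min at room temperature. NKH477 (200nM) was then added for 30 min. cAMP was read by HTRF.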

Test [10] concerns the target Gonadotropin-releasing hormone receptor (Homo sapiens) (UniProt P30968). Put plainly: Human gonadotropin-releasing hormone receptor (GnRHR) small molecule agonists, calcium flux assay in GnRHR-HEK293 cells (AID 1920063). Further: nearly all actives have a fitted effect of over 35% in size. Summed up:
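HEK293 cells stably expressing human GnRHR were dye-loaded for 1 h at 37 C. Compound was added in agonist mode and fluorescence (Ex/Em 480/540) recorded kinetically for 3 min. Fifteen concentrations, triplicates.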

Test [11] in a line: p53 small molecule agonists, cell-based qHTS assay with rat liver microsomes: qHTS cell viability counter screen (AID 1963580). Further: nearly all actives have a fitted effect of over 45% in size. Further: potency means the concentration at half of the fitted maximal effect. Summed up: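 p53RE-bla HCT-116 cells (4,000/well) rested 5 h at 37 C, then given Tox21 compounds in DMSO with rat liver microsomes (0.5 mg/mL final) plus NADPH (0.5 mg/mL final) for 16 h at 37 C. Viability read by CellTiter-Glo luminescence after 30 min at room temperature.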

Test [12] in a line: p53 small molecule agonists, cell-based qHTS assay: qHTS cell viability counter screen (AID 1963581). Further: nearly all actives have a fitted effect of over 45% in size. Further: potency means the concentration at half of the fitted maximal effect. Summed up: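 p53RE-bla HCT-116 cells, compounds added 5 h after plating and incubated 16 h at 37 C. Cytotoxicity measured in the same wells as intracellular ATP by CellTiter-Glo luminescence after 30 min at room temperature.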
For test [13], the target named is 5-hydroxytryptamine receptor 2A (Homo sapiens) (UniProt P28223). Put plainly: 5-hydroxytryptamine receptor 2A (HTR2A) small molecule antagonists, cell-based qHTS assay (AID 1963586). Further: nearly all actives have a fitted effect of over 45% in size. Further: potency means the concentration at half of the fitted maximal effect. A digest of the protocol: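 Antagonist-mode intracellular calcium assay: DOI (4 nM) added after 5 min compound pre-incubation at room temperature to dye-loaded HTR2A-CHO cells. Fluorescence followed for 3 min, sampled every second.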
Chain of 5-hydroxytryptamine receptor 2A (Homo sapiens) (P28223 whole entry, looked up): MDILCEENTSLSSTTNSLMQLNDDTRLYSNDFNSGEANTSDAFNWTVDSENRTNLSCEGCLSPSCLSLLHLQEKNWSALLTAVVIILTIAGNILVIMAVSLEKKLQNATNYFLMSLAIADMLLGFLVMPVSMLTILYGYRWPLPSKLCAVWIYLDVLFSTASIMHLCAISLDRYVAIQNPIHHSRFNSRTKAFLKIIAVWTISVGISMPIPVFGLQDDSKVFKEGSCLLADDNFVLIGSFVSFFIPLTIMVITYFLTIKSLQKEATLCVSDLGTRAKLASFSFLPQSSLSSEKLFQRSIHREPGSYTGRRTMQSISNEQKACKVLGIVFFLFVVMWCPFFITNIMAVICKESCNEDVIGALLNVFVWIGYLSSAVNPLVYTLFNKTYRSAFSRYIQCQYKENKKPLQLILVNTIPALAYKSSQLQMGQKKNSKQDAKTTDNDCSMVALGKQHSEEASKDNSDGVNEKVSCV

For test [14] the target is unchanged. Put plainly: 5-hydroxytryptamine receptor 2A (HTR2A) small molecule agonists, cell-based qHTS assay (AID 1963587). Further: nearly all actives have a fitted effect of over 30% in size. Further: potency means the concentration at half of the fitted maximal effect. Summed up:
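HTR2A-CHO cells, plated 18 h at 37 C/5% CO2, dye-loaded 1 h at 37 C; compounds in DMSO added by pin tool (agonist mode). Intracellular calcium flux read as kinetic fluorescence on FDSS over 2 min at 1 s intervals.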

Test [15] has as its target Muscarinic acetylcholine receptor M1 (Homo sapiens) (UniProt P11229). Put plainly: Cholinergic receptor muscarinic 1 (CHRM1) small molecule antagonists, cell-based qHTS assay (AID 1963588). Further: nearly all actives have a fitted effect of over 40% in size. Further: potency means the concentration at half of the fitted maximal effect. A digest of the protocol: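 CHRM1-CHO calcium-flux assay, antagonist mode. Cells were seeded 18 h, dye-loaded 1 h at 37 C and given compound for 5 min at RT, then acetylcholine was added at 50nM. FDSS fluorescence was read 3 min; 15 concentrations, three runs.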

The target is the same in test [16]. Kind of test: Cholinergic receptor muscarinic 1 (CHRM1) small molecule agonists, cell-based qHTS assay (AID 1963589). Further: nearly all actives have a fitted effect of over 35% in size. A digest of the protocol: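 CHO cells stably expressing human CHRM1 were loaded with calcium dye for 1 h at 37 C, then compound was added in agonist mode. Intracellular calcium fluorescence was followed kinetically at 1 s intervals. Fifteen concentrations were tested in three independent runs.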

Test [17] addresses Beta-2 adrenergic receptor (Homo sapiens) (UniProt P07550). Kind of test: Adrenergic beta2 receptor (ADRB2) small molecule antagonists, cell-based qHTS assay (AID 1963592). Further: nearly all actives have a fitted effect of over 50% in size. Further: potency means the concentration at half of the fitted maximal effect. A digest of the protocol:
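Cells (CHO, stable ADRB2 overexpression) incubated 18-20hr at 37C; compounds added from DMSO; agonist mix (1nM isoproterenol, 100uM IBMX, 25uM Ro-20-1724) added; 0.5hr RT; d2-cAMP and anti-cAMP-cryptate added; 1hr RT; 665/615 nm read.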

For test [18], the target named is D(2) dopamine receptor (Homo sapiens) (UniProt P14416). Kind of test: Dopamine D2 receptor (DRD2) small molecule antagonists, cell-based qHTS assay (AID 1963595; active means well fitted inhibition curve with a large enough effect in the signal ratio in the repeat runs, with a control signal flat; the % refers to the signal ratio; further: potency means the concentration at half of the fitted maximal effect). Summed up:
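Human DRD2 antagonist qHTS measuring cAMP by HTRF. The cells are exposed to compound for 10 min, then to NKH477 (200 nM) and quinpirole (12 nM) for 30 min at RT, with Ro20-1724 (0.1 mM) present throughout.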

Test [19] is described as follows: cAMP Responsive Elements (CRE) small molecule agonists, cell-based qHTS assay (AID 1963590). A digest of the protocol: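 CRE-bla HEK 293T cells, 2,000/well in DMEM with 10% dialyzed FBS and 25 mM HEPES, pre-incubated 18 h at 37 C, then exposed to compound 3 h at 37 C. Beta-lactamase reporter read with LiveBLAzer B/G FRET substrate after 2 h at room temperature.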

Test [20] deals with Beta-2 adrenergic receptor (Homo sapiens) (UniProt P07550). Put plainly: Adrenergic beta2 receptor (ADRB2) small molecule agonists, cell-based qHTS assay (AID 1963593).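 Further: CHO cells stably overexpressing human ADRB2.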 Summed up:
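CHO cells stably over-expressing ADRB2 were plated overnight at 37C, then dosed with compounds plus a stimulation mix containing 100uM IBMX and 25uM Ro-20-1724 for 0.5hr at room temperature. cAMP was measured by HTRF competition, 1hr.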

Chain of D(2) dopamine receptor (Homo sapiens) (P14416 whole entry, looked up): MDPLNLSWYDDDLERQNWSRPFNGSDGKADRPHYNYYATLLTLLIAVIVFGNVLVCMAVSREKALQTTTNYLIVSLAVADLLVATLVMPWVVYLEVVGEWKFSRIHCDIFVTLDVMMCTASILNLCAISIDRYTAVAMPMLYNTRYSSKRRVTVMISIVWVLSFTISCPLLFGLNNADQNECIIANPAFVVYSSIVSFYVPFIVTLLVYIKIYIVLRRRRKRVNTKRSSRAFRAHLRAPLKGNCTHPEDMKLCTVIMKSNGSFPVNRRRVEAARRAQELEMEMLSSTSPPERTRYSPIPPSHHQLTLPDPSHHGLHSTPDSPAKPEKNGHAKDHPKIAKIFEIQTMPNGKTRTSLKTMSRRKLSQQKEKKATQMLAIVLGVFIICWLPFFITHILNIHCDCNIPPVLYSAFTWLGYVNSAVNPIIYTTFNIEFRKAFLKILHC
Chain of Gonadotropin-releasing hormone receptor (Homo sapiens) (P30968 whole entry, looked up): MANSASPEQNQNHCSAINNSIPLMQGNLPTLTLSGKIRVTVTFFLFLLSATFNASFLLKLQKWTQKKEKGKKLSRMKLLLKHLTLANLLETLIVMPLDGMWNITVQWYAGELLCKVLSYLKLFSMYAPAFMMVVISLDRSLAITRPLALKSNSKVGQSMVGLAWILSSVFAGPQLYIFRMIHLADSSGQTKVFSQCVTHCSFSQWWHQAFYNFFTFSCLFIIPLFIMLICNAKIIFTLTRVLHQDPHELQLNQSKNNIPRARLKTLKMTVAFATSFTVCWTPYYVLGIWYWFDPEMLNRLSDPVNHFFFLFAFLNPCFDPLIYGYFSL
Chain of Muscarinic acetylcholine receptor M1 (Homo sapiens) (P11229 whole entry, looked up): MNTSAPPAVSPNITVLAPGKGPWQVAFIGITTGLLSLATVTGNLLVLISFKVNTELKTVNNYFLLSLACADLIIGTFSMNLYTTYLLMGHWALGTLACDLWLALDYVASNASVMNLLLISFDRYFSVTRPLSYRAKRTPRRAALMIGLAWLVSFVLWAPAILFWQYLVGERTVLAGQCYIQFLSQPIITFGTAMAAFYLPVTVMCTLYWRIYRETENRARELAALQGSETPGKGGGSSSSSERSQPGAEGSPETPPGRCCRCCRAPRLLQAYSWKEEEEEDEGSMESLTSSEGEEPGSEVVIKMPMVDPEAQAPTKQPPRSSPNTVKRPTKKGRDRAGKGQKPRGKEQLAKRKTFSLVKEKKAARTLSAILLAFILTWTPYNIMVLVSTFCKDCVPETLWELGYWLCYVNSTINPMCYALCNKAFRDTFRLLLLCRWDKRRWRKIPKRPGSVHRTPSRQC
Chain of KiSS-1 receptor (Homo sapiens) (Q969F8 whole entry, looked up): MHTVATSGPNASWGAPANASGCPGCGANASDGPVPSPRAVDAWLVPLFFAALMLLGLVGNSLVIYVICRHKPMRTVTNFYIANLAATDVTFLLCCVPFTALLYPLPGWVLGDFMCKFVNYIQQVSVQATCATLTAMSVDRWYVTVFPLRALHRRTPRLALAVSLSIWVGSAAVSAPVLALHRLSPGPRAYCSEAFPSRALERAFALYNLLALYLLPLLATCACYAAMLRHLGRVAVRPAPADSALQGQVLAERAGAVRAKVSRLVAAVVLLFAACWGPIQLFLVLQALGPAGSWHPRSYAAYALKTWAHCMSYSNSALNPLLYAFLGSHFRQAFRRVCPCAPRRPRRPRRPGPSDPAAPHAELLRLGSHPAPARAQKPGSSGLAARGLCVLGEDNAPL
Chain of Beta-2 adrenergic receptor (Homo sapiens) (P07550 whole entry, looked up): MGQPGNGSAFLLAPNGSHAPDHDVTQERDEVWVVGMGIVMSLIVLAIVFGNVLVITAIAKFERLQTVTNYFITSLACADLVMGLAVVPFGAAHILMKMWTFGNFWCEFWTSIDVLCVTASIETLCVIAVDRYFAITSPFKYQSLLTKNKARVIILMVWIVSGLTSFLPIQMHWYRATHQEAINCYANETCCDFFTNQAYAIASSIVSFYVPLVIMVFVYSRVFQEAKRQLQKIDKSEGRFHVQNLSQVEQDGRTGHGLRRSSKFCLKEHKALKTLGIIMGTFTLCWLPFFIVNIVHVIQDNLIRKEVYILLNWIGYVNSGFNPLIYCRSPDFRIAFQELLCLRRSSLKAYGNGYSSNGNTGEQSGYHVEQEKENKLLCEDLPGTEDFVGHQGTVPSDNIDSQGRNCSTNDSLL

In the case of `C1CCC(C(CC2CCCCN2)C2CCCCC2)CC1` (stereo unspecified), the Potency entry in test [1], in [2], in test [3], in test [4], in test [5] and in [6] was “inactive” in each case. Further, the Potency entry in test [7] and in test [9] was “inactive” in each case. For the same compound, in test [8], the Potency was 29.8 µM (active).

Consider `NNc1nc(-c2ccccc2)cs1`, for which the Potency in test [1] is 62.9 µM (active). Besides, the Potency result in test [10], in [3], in test [6], in test [11], in [12] and in test [13] was “inactive” each time. Also, the Potency entry in test [14], in test [15], in test [16], in test [17], in test [9] and in [18] was “inactive” in each case.

Turning to `CCCCCCCCCCCCCOS(=O)(=O)O`, the Potency entry in test [1], in test [2], in [3], in test [4], in test [5] and in test [11] was “inactive” each time. Also, the Potency result in [12], in test [7], in [16], in [17] and in [18] was “inactive” each time. Moreover, the Potency in test [13] was 42.1 µM (active).

`CCCCC(CC)CN=C(N)NC(N)=NCCCCCCN=C(N)NC(N)=NCC(CC)CCCC` (stereo unspecified): the Potency result in test [1], in test [2], in [3], in [4], in test [5] and in [16] was “inactive” each time. Also, the Potency in [6] was 22.3 µM (active); in test [11], 17.8 µM (active); in test [12], 19.9 µM (active); in [13] it was 18.3 µM (active); in test [15] it was 0.918 µM (active); in test [8], 29.8 µM (active). Moreover, the Potency was 29.8 µM (active) in [17] and 13.3 µM (active) in [18].

Regarding `C[C@]12CC[C@H]3C(=CCc4cc(O)ccc43)[C@@H]1CCC2=O`, the Potency entry in [1], in test [2], in [3], in test [4], in test [6] and in test [11] was “inactive” throughout. Further, the Potency entry in test [12], in test [7], in test [13], in test [14], in [15] and in [16] was “inactive” in each case. The Potency result in [19], in test [17], in test [20], in test [9] and in test [18] was “inactive” in each case.

As to `Clc1ccc2cc3ccccc3cc2c1`, the Potency entry in test [1], in test [10], in [3], in [6], in test [11] and in [12] was “inactive” in each case. Also, the Potency entry in [13], in test [15], in [16], in test [17], in test [9] and in test [18] was “inactive” throughout.

`O=C(Nc1ncc([N+](=O)[O-])s1)c1cccs1`: the Potency in test [1] is 1.06 µM (active). The Potency entry in test [10], in test [5], in test [12], in test [7], in [14] and in test [15] was “inactive” each time. The Potency result in test [16], in [8] and in test [18] was “inactive” in each case.

As to `Cc1cc(C)c(/C=C2\C(=O)Nc3ccccc32)[nH]1`, the Potency entry in test [1], in test [2], in [3], in [4], in [5] and in test [6] was “inactive” each time. The Potency result in test [11], in test [12], in [7], in test [13], in test [15] and in test [16] was “inactive” each time. Besides, the Potency entry in [18] was “inactive”. For the same compound, the Potency in test [14] was 21.3 µM (active).
